Shn3 3UTR inh: Schnurri-3 reporter inhibition in Clone20 osteoblasts; Clone20 osteoblast Shn3 3'UTR firefly luciferase, 24 h; inhibition, % at 12.5 µM; hit rate 0.52% among 360,000; AID 588674;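 active means mean inhibition of at least 75% with every replicate also reaching 75%; inconclusive means mean inhibition at least 75% but some replicate below; inactive means mean inhibition below 75%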;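 further: 0% = median of neutral control wells and 100% = pilot-screen positive control compound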
CF NFkB inh: cystic fibrosis NF-kB activation inhibition | KKLEB NF-kB-GFP reporter, PAF-induced, GFP fluorescence overnight | inhibition, % at 5 µM | hit rate 0.86% among 360,000 | AID 588850;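 active means at least 50% inhibition at 5 µM, scaled per plate between neutral and stimulator controls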;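 further: PAF is a Pseudomonas aeruginosa culture filtrate used as stimulus; plate controls were PAF-stimulated DMSO wells for no effect and unstimulated DMSO wells for full effect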
PAX8 reporter: PAX8 transcriptional activity inhibition. RMG-I TPO-luciferase reporter, SteadyGlo, 24 h. inhibition, % at 12.6 µM. hit rate 1.2% among 360,000. AID 652154;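 active means mean replicate inhibition at least 60% with every replicate also reaching 60%; inconclusive means only one of the two criteria is met; inactive means mean below 60% and not all replicates reaching 60%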;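 further: luciferase light reporting Pax8 driven TPO promoter activity; plate controls were median of neutral control wells for no effect and mitoxantrone controls for full effect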
EWS-Fli inh: blocks EWS/Fli oncoprotein-driven transcription; inhibition, % at 12.6 µM; A673 NR0B1-luciferase reporter, viability-normalised; hit rate 0.67% among 350,000; AID 651661;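 active means mean inhibition of at least 50% after viability correction, with every replicate also passing that limit; inconclusive means mean reaches 50% but only one of two replicates passes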;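 further: firefly luciferase signal divided by Alamar Blue viability fluorescence both relative to DMSO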
KKLEB cytotox: counter-screen for CF NF-kB inhibitors: cytotoxicity; activity change (cytotoxicity), % at 5 µM; KKLEB CF airway cells viability, ATPlite luminescence, overnight; active compounds read low; cells stimulated with P. aeruginosa culture filtrate; hit rate 0.36% among 360,000;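 active means corrected activity change at or below -50% at 5 µM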
LGR2 antag: Drosophila LGR2 receptor signaling inhibition. HEK293 LGR2, CRE-luciferase, bursicon-stimulated, 4 h. inhibition, % at 9.99 µM. hit rate 0.35% among 380,000. AID 720647;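 active means drop in luminescence signal, shown as inhibition above about 50% in the replicate tests, limit read from the data, passing the limit was not always enough; inconclusive means probably only some replicates passing the limit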;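 further: agonist challenge used bursicon conditioned medium at about half maximal strength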
Active calls of the source: *; ? = inconclusive; . = no result given. A selection: hits, their analogues and other compounds. The true share with any hit is near 2%.

SMILES	Shn3 3UTR inh	CF NFkB inh	PAX8 reporter	EWS-Fli inh	KKLEB cytotox	LGR2 antag
C[C@@H]1CCCCO[C@@H](CN(C)C(=O)Nc2ccc(F)cc2)[C@@H](C)CN([C@H](C)CO)C(=O)c2cc(NS(=O)(=O)c3ccc(Cl)cc3)ccc2O1	.	.	9	-5	.	1
C[C@H]1CN([C@@H](C)CO)S(=O)(=O)c2ccc(C#CC3CC3)cc2O[C@H]1CN(C)Cc1ccncc1	.	.	.	13	.	-14
CCCCNC(=O)CO/N=C(\C)c1cc2ccccc2o1	-7	0	.	.	9	-13
COCCN(C(=O)Cc1cccs1)C(C(=O)NCc1ccc(OC)cc1)c1ccc(OC)cc1 (stereo unspecified)	16	-13	.	.	9	.
C[C@@H]1CCCCO[C@@H](CN(C)C(=O)Nc2ccccc2)[C@@H](C)CN([C@@H](C)CO)C(=O)c2cc(NC(=O)Cc3ccccc3)ccc2O1	.	.	-22	-3	.	-5
O=c1cc(-c2ccccc2)[nH]c2cc(Cl)ccc12	14	41	15	59*	0	.
CCOc1cccc(/C=N/NC(=O)c2cc(-c3cccn3C)n[nH]2)c1O	88*	-8	53	14	10	11
CNc1cncc(-c2cc(OC)ccc2OC)n1	1	5	-8	-7	-3	2
O=C(C[C@H]1C=C[C@H](NC(=O)C2CCC2)[C@@H](CO)O1)NCCCN1CCOCC1	.	.	-3	0	.	-7
CCn1c(=O)c(C(=O)Nc2nc3ccccc3[nH]2)c(O)c2ccccc21	82	89*	.	.	-90*	.
O=C(N[C@H]1CC[C@H](CCNS(=O)(=O)Cc2ccccc2)O[C@@H]1CO)c1ccccc1F	.	.	1	2	.	-7
O=C1/C(=N\S(=O)(=O)c2cccs2)C([n+]2ccccc2)=C([O-])c2ccccc21	-13	68*	78*	-10	0	?
COC(=O)[C@]12CCCCC=C1N(Cc1cccc3ccccc13)C(=O)[C@H](CC(=O)N1CCN(C(=O)c3ccco3)CC1)C2	.	.	92*	0	.	31
Cc1cccc(OCCNC(=O)c2ccc(Cl)c(S(=O)(=O)NCc3cccnc3)c2)c1	15	32	33	57*	-22	9
Cc1ccc(S(=O)(=O)N(C)C[C@H]2Oc3ccc(NC(=O)Nc4ccc(C(F)(F)F)cc4)cc3CC(=O)N([C@@H](C)CO)C[C@H]2C)cc1	.	.	99*	-8	.	13
O=C1OCC2=C1C(c1ccc(F)cc1)c1cc3c(cc1N2)OCCO3 (stereo unspecified)	26	63*	85*	46	-28	-6
CN(C)CC(C(=O)c1ccccc1)c1ccccc1 (stereo unspecified)	95*	63*	.	.	-51*	.
CC1(C)CC(=O)C=C(c2ccc(-c3cnc4ccccc4c3)cc2)C1=O	-47	-22	-61	0	-2	63*
Cc1[nH]nc2c1C(c1cc(Br)cs1)C(C#N)=C(N)O2 (stereo unspecified)	-12	60*	10	19	-14	14
COc1ccc(C)c2sc(N(CCCN(C)C)C(=O)c3ccc(S(=O)(=O)N4CCc5ccccc5C4)cc3)nc12	92*	75*	?	58*	-84*	-9
C[C@H](CO)N1C[C@H](C)[C@H](CN(C)C(=O)Nc2ccccc2)Oc2ccc(NC(=O)C3CCCCC3)cc2C1=O	.	.	7	-11	.	-13
COc1cccc(N=Nc2ccc3cccnc3c2O)c1	90*	-25	50	-46	5	-47
C[C@@H]1CN([C@H](C)CO)C(=O)Cc2cc(NS(=O)(=O)c3cn(C)cn3)ccc2O[C@@H]1CN(C)C	.	.	-2	-7	.	-18
COCC(=O)Nc1ccc2c(c1)C(=O)N(C)C[C@@H](OC)[C@H](C)CN(Cc1cccnc1)[C@@H](C)CO2	.	.	-6	-5	.	-4
O=C(C[C@H]1C[C@@H]2c3cc(NS(=O)(=O)c4ccc(F)cc4)ccc3O[C@@H]2[C@H](CO)O1)NCc1ccc(-c2ccccc2)cc1	.	.	65*	4	.	8
COc1ccc(NC(=O)Nc2cccc3c2O[C@H](CN(C)C(=O)Nc2ccccc2)[C@H](C)CN([C@@H](C)CO)C3=O)cc1	.	.	.	-2	.	-12
O=C(C[C@H]1C[C@@H]2c3cc(NC(=O)Nc4ccc(C(F)(F)F)cc4)ccc3O[C@@H]2[C@@H](CO)O1)NCc1ccc(Cl)cc1	.	.	89*	21	.	4
COc1ccc(S(=O)(=O)Nc2cc(SCC(=O)O)c(O)c3ccccc23)cc1	13	78*	-14	-1	-21	-14

Screens: PubChem, several laboratories
